{"source": "PubChem BioAssay AID720517", "about": "(National Center for Advancing Translational Sciences (NCATS), 2013)", "note": "Inconclusive results are not listed. A call without a number means that no potency is given here. The source made the active and inactive calls. Calls come from the whole dose curve; as a rule, active = well fitted activation curve with a large enough effect; inconclusive = small, poorly fitted or top-dose-only effect; inactive = flat fitted curve, though single readings scatter. Potency is the fitted concentration of half-maximal effect."}
{"experiment": "qHTS for Inhibitors of Cell Surface uPA Generation: FP59 Counterscreen for Cherry-picked Compounds", "settings": "FP59 anthrax toxin cytotoxicity counterscreen, cells; series mostly up to 115 µM"}
{"smiles": "COc1ccccc1N1CCN(CC(=O)c2c(C)[nH]c3ccccc23)CC1", "Potency": "inactive"}
{"smiles": "CC(=O)Nc1sc(C)c(C)c1C(=O)OCC(=O)NC(C)c1ccccc1", "note": "(stereo not drawn)", "Potency": "inactive"}
{"smiles": "CCN(CC)CCNC(=O)/C(=C/c1cn(CC)c2ccccc12)NC(=O)c1cc(OC)c(OC)c(OC)c1", "Potency": "inactive"}
{"smiles": "CCCCn1c(N)c(N(Cc2ccccc2OC)C(=O)COc2ccc(C)cc2)c(=O)[nH]c1=O", "Potency": "inactive"}
{"smiles": "CC(=O)c1ccc(NC(=O)Nc2ccc(Br)cc2C)cc1", "Potency": "inactive"}
{"smiles": "C[C@H](O)[C@@H]1C(=O)N2CCc3ccc(-c4cccc(F)c4)cc3[C@@H]2C[C@@H]1N(C)C(=O)C(C)(C)C", "Potency": "inactive"}
{"smiles": "CCc1c(C)sc(NC(=S)N2CC(C)OC(C)C2)c1C(=O)OC", "note": "(stereo not drawn)", "Potency": "inactive"}
{"smiles": "O=C(NCCc1ccccc1)C1CCC(=O)N(Cc2cccc(C(F)(F)F)c2)C1", "note": "(stereo not drawn)", "Potency": "inactive"}
{"smiles": "CN(C)c1cccc(C(=O)N(C)C2CCCN(Cc3ccccc3F)C2)c1", "note": "(stereo not drawn)", "Potency": "52.1 µM (active)"}
{"smiles": "O=C(O)COc1ccccc1/C=N/NC(=O)CNC(=O)c1ccco1", "Potency": "inactive"}
{"smiles": "COc1ccc(C(C)=O)cc1CSC(=N)N", "Potency": "inactive"}
{"smiles": "CCOc1ccc(C(=O)NCCO)cc1", "Potency": "inactive"}
{"smiles": "COC(=O)[C@@]1(Cc2ccc(F)cc2)[C@H]2c3cc(C(=O)N(C)C)n(Cc4c(CO)[nH]cc(C)c4=O)c3C[C@H]2CN1C(=O)c1ccccc1", "Potency": "inactive"}
{"smiles": "Nc1nc2ccc(Br)cc2o1", "Potency": "inactive"}
{"smiles": "O=C(CSc1nnnn1-c1cccc(F)c1)Nc1nc2ccccc2s1", "Potency": "inactive"}
{"smiles": "NC(=O)CC(NC(=O)Cc1cccc2ccccc12)c1ccc(N2CCN(c3ccccc3)CC2)c([N+](=O)[O-])c1", "note": "(stereo not drawn)", "Potency": "inactive"}
{"smiles": "O=C(O)CNS(=O)(=O)c1ccc2c(c1)Cc1cc(S(=O)(=O)NCC(=O)O)ccc1-2", "Potency": "inactive"}
{"smiles": "Cc1ccc(S(=O)(=O)NCC(=O)N/N=C/c2ccc(Cl)cc2)cc1", "Potency": "inactive"}
{"smiles": "COc1cc2oc(=O)ccc2cc1[C@H](O)[C@@H](O)C(C)(C)O", "Potency": "inactive"}
{"smiles": "COc1ccc(C(=O)NC(=S)Nc2ccc(NC(=O)c3ccco3)cc2)cc1[N+](=O)[O-]", "Potency": "inactive"}
{"smiles": "CCOC(=O)C1(CC2CCCCO2)CCN(Cc2nccn2-c2cccc(C)c2)CC1", "note": "(stereo not drawn)", "Potency": "inactive"}
{"smiles": "CN(CCCNC(=O)Cn1cccc1C(=O)c1ccccc1)C1CCCCC1", "Potency": "inactive"}
{"smiles": "Fc1cccc(Cl)c1CSc1ccc(-c2cccnc2)nn1", "Potency": "inactive"}
